In PubChem BioAssay (Tox21):
Records with an inconclusive call do not appear. Active and inactive are the calls of the source. Unless noted, calls follow the shape of the dose curve; as a rule, active = well fitted curve in the direction sought with a large enough effect in the repeat runs; inconclusive = weak or mixed curves; inactive = no such curve, though single readings can be large; an effect the other way counts as inactive or inconclusive.

Experiments:
[1] = qHTS assay to identify small molecule antagonists of the estrogen related receptor (ERR) signaling pathway from Tox21 library - cell viability counter screen (AID 1224834); also: nearly all actives have a fitted effect of over 30% in size
Summary of the method: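 ERR reporter cells were plated 6 h before compound addition, then exposed to test compounds in DMSO for 17.5 h at 37 C. Viability was read as CellTiter-Fluor fluorescence after a 30-minute incubation at 37 C.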

[2] = qHTS assay to identify small molecule agonists of the constitutive androstane receptor (CAR) signaling pathway - cell viability counter screen (AID 1224836); also: series mostly up to about 92 µM; nearly all actives have a fitted effect of over 45% in size
Summary of the method: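 Cells were seeded and incubated 4 hrs. Compounds were added across 15 concentrations together with PK11195 at 0.75 uM final. Plates were incubated 23 hrs at 37 C. CellTiter-Fluor was added and fluorescence measured.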

[3] = qHTS assay to identify small molecule antagonists of the constitutive androstane receptor (CAR) signaling pathway - cell viability counter screen (AID 1224837); also: series mostly up to about 92 µM; nearly all actives have a fitted effect of over 45% in size
Summary of the method: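 HepG2 cells stably expressing hCAR and a CYP2B6-2.2kb reporter were plated and pre-incubated 4 hr at 37 C/5% CO2, then given compounds at 15 concentrations plus 50 nM CITCO (final). After 23 hr, viability was read by CellTiter-Fluor fluorescence.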

[4] = target: Nuclear receptor subfamily 1 group I member 3 (Homo sapiens) (UniProt Q14994); assay: qHTS assay to identify small molecule antagonists of the constitutive androstane receptor (CAR) signaling pathway (AID 1224838); also: nearly all actives have a fitted effect of over 40% in size
Nuclear receptor subfamily 1 group I member 3 (Homo sapiens), sequence (Q14994 whole entry, looked up): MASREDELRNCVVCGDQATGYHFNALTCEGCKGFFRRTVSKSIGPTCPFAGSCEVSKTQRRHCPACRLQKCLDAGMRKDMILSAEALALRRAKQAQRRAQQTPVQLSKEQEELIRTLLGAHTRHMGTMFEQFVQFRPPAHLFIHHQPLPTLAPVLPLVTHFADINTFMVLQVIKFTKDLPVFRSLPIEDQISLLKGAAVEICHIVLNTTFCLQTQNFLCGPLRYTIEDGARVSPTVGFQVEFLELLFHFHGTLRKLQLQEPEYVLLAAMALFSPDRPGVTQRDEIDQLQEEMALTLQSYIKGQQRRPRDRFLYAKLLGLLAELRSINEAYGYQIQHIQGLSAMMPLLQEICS
Summary of the method: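 HepG2 cells stably co-transfected with hCAR and a CYP2B6-2.2kb luciferase reporter were seeded 4 h before compound addition at 15 concentrations. Cells were stimulated with 50 nM CITCO (final) for 24 h at 37 C; luciferase luminescence was then read.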

[5] = target: Nuclear receptor subfamily 1 group I member 3 (Homo sapiens) (UniProt Q14994); assay: qHTS assay to identify small molecule agonists of the constitutive androstane receptor (CAR) signaling pathway (AID 1224839); also: nearly all actives have a fitted effect of over 15% in size; also: potency is read from the fitted curve at half-maximal effect;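 as to activation: HepG2 cells stably carrying human CAR and a CYP2B6 luciferase reporter; series mostly up to about 92 µM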
Summary of the method: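 Cells were plated and incubated 4 hrs, then dosed with compounds at 15 concentrations. PK11195 was added to 0.75 uM final. After 24 hrs at 37 C, luciferase luminescence was measured.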

[6] = qHTS assay to identify small molecule antagonists of the estrogen related receptor signaling pathway with the pleiotropic PPARgamma coactivator (PGC) from Tox21 10K library - cell viability counter screen (AID 1224840; active = well fitted cell-killing curve with a large enough effect in the repeat runs, not every such curve was filed as active; also: nearly all actives have a fitted effect of over 40% in size)
Summary of the method: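 PGC/ERR cells were seeded at 2,000 cells/well and left 6 hours at 37 C/5% CO2 before pin-tool addition of compounds in DMSO. After 17.5 hours at 37 C, CellTiter-Fluor was added and fluorescence read 30 minutes later.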

[7] = target: Thyrotropin receptor (Homo sapiens) (UniProt P16473); assay: qHTS assay to identify small molecule agonists of the thyroid stimulating hormone receptor (TSHR) signaling pathway (AID 1224843; calls by dose curve; also: nearly all actives have a fitted effect of over 45% in size)
Thyrotropin receptor (Homo sapiens), sequence (P16473 whole entry, looked up): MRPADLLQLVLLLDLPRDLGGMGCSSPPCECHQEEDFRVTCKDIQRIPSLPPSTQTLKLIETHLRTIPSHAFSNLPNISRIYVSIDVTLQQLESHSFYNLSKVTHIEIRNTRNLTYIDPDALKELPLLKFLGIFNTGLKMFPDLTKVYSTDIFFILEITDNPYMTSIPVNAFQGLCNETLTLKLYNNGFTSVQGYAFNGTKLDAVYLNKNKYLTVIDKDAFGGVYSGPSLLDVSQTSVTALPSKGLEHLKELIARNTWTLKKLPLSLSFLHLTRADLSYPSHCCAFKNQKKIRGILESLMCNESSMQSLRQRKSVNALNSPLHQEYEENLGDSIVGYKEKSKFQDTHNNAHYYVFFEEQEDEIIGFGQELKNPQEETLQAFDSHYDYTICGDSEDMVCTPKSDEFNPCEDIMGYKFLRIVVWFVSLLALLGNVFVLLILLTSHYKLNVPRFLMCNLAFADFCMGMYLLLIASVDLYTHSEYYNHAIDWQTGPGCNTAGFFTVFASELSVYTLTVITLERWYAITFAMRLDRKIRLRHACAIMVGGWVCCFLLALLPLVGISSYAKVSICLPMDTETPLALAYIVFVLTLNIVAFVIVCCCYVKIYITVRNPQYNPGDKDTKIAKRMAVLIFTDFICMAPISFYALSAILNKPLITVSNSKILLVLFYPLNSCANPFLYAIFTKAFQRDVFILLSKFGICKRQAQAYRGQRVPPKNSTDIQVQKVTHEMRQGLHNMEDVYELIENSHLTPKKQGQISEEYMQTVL
Summary of the method: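 HEK293 cells stably bearing the thyrotropin receptor were plated at 800 cells/well and challenged with compound (30 min, RT). Accumulated cAMP was quantified via cAMP-d2 competing for cryptate-tagged antibody.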

[8] = target: Luciferin 4-monooxygenase (Photinus pyralis) (UniProt P08659); assay: qHTS assay to identify small molecule inhibitors of firefly luciferase (AID 1224835); also: series mostly up to about 120 µM; nearly all actives have a fitted effect of over 25% in size
Luciferin 4-monooxygenase (Photinus pyralis), sequence (P08659 whole entry, looked up): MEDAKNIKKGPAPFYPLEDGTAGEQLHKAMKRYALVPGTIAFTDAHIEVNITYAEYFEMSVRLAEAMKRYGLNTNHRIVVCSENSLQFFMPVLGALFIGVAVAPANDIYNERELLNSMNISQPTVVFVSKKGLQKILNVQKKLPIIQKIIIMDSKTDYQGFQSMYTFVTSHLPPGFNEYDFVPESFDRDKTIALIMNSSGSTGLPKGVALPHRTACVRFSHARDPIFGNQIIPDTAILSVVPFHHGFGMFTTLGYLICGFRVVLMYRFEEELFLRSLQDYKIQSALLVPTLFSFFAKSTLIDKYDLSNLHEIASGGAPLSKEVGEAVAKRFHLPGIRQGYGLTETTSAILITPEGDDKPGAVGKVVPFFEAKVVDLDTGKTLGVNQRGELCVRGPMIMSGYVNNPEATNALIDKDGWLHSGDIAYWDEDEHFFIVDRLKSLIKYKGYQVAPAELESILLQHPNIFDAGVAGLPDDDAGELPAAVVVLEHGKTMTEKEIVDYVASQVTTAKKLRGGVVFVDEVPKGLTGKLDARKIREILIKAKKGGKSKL
Summary of the method: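 Inhibition of purified Photinus luciferase is measured by luminescence. Substrate levels (D-luciferin, ATP) sit at their KM values. Each compound is tested in a concentration series.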

[9] = qHTS assay to identify small molecule agonists of the estrogen related receptor signaling pathway with the pleiotropic PPARgamma coactivator (PGC) from Tox21 10K library (AID 1224842); also: nearly all actives have a fitted effect of over 15% in size
Summary of the method: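 Luminescence from One-Glo (30 min, room temperature) measured after PGC/ERR cells had 18 h at 37 C with pinned compound (23 nL in DMSO). Cells had been seeded at 2,000 per well and pre-incubated 6 h.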

[10] = qHTS assay to identify small molecule antagonists of the estrogen related receptor signaling pathway with the pleiotropic PPARgamma coactivator (PGC) from Tox21 10K library (AID 1224841; call rule not given here; also: series mostly up to about 92 µM; actives are mostly falling curves and most rising ones were filed inactive; nearly all actives have a fitted effect of over 50% in size)
Summary of the method: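 PGC/ERR reporter cells were seeded at 2,000 cells/well and held 6 hours at 37 C/5% CO2 before pin-tool addition of compounds in DMSO. After 18 hours at 37 C, One-Glo was added and luminescence read after 30 minutes at room temperature.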
% is scaled to controls: 0 for no effect and ±100 for the full control effect.

CC1=C(C(=O)O)N2C(=O)[C@@H](NC(=O)[C@H](N)c3ccc(O)cc3)[C@H]2SC1
inactive: Potency [1] | Potency [2] | Potency [3] | outcome [4] | Potency [5] | outcome [6] | Potency [7]

CC(C)NCC(O)COc1ccc(COCCOC(C)C)cc1 (stereo unspecified)
inactive: Potency [1] | Potency [8] | Potency [3] | outcome [4] | Potency [5] | Potency [7]

O=S(O)(O)=S
inactive: viability change, negative = cytotoxic [1] 0.32% [at 8.39 µM] | activity change, negative = inhibition [8] 1.12% [at 10.5 µM] | activity, negative = inhibition [4] -2.22% [at 8.39 µM] | activation [9] -0.09% [at 8.39 µM] | activation [7] 8.08% [at 8.39 µM]

CC(C)CCCCOC(=O)c1ccccc1C(=O)OCCCCC(C)C
inactive: Potency [1] | Potency [8] | outcome [4] | Potency [5] | Potency [10] | outcome [9]

CN1C(C)(C)CCCC1(C)C
inactive: Potency [1] | Potency [8] | Potency [3] | outcome [6] | Potency [7]

NCCS
inactive: Potency [1] | Potency [8] | Potency [3] | outcome [6] | Potency [10] | outcome [9]

OC[C@H](Cc1cccc(O)c1)[C@H](CO)Cc1cccc(O)c1
inactive: Potency [1] | Potency [2] | Potency [3] | outcome [4] | Potency [5] | outcome [6] | Potency [10] | outcome [9]

CCOC(=O)CC(=O)c1ccccc1
inactive: Potency [1] | Potency [8] | Potency [3] | outcome [4] | Potency [5] | Potency [7]

COc1ccc(Br)c(C)c1
inactive: Potency [1] | Potency [8] | Potency [3] | outcome [4] | Potency [5] | Potency [10] | outcome [9] | Potency [7]

Nc1ccc(S(=O)(=O)Nc2ccc(Cl)nn2)cc1
inactive: Potency [1] | Potency [8] | outcome [4] | Potency [5] | outcome [6] | Potency [10] | outcome [9]

CC1COc2ccccc2N1 (stereo unspecified)
inactive: Potency [1] | Potency [2] | Potency [3] | outcome [4] | Potency [5] | outcome [6] | Potency [10] | outcome [9] | Potency [7]

CC(=O)CCCCn1c(=O)c2c(ncn2C)n(C)c1=O
inactive: Potency [1] | Potency [8] | Potency [3] | outcome [6] | Potency [10] | outcome [9] | Potency [7]

CC(C)(C)c1nnc(NS(=O)(=O)c2ccc(N)cc2)s1
inactive: Potency [1] | Potency [8] | Potency [3] | outcome [4] | Potency [5] | outcome [6] | Potency [7]

Cc1cc2cc3c(C)cc(=O)oc3c(C)c2o1
inactive: Potency [1] | Potency [2] | Potency [3] | outcome [4] | Potency [10] | outcome [9] | Potency [7]
active: Potency [5] 11.9 µM

O=C1c2ccccc2C(=O)c2cc(S(=O)(=O)O)ccc21
inactive: Potency [1] | Potency [2] | Potency [3] | outcome [4] | Potency [5] | outcome [6] | Potency [7]

O=C(O)Cc1ccc(Cl)cc1Cl
inactive: Potency [1] | Potency [8] | outcome [6] | Potency [7]

CCCC/C=C/C=C\C=O
inactive: Potency [1] | Potency [8] | Potency [3] | outcome [4] | Potency [5] | outcome [6] | Potency [7]

O=C(O)c1cc(Br)c(O)c(Br)c1
inactive: Potency [1] | Potency [8] | Potency [3] | Potency [10] | outcome [9] | Potency [7]

O=P(O)(O)OP(=O)(O)O
inactive: Potency [1] | Potency [2] | Potency [3] | outcome [4] | Potency [5] | outcome [6] | Potency [7]

Oc1ccccc1-c1nnco1
inactive: Potency [1] | Potency [8] | Potency [3] | outcome [6] | Potency [7]

O=C1c2cccc3c2[C@H](CCC3)CN1[C@@H]1CN2CCC1CC2
inactive: Potency [8] | Potency [2] | Potency [3] | outcome [6] | Potency [10] | Potency [7]

Cc1cc(NC(=O)C2=C(O)c3ccccc3S(=O)(=O)N2C)no1
inactive: Potency [1] | Potency [2] | Potency [3] | outcome [6] | Potency [7]

COCCOC(=O)C1=C(C)NC(C)=C(C(=O)OC(C)C)C1c1cccc([N+](=O)[O-])c1 (stereo unspecified)
inactive: Potency [8] | Potency [2] | outcome [4] | Potency [7]

CCOC(=O)c1ccc(OC(=O)CCCCCN=C(N)N)cc1
inactive: Potency [1] | Potency [3] | outcome [4] | Potency [7]

CCOc1cc([N+](=O)[O-])c(OCC)cc1N1CCOCC1
inactive: Potency [8] | Potency [2] | Potency [3] | outcome [6] | Potency [7]

CC(C)=CCOC(=O)c1ccccc1
inactive: Potency [1] | Potency [2] | outcome [6] | Potency [10] | outcome [9] | Potency [7]

CC1(CO)CN(c2ccccc2)NC1=O (stereo unspecified)
inactive: Potency [8] | Potency [2] | Potency [3] | outcome [4] | Potency [7]
